Most compounds without a hit are left out; they make up all but 11% or so of the library.
HPGD inh = HPGD (human) dehydrogenase inhibition; actives 4.3% (n = 150,000); purified HPGD, NADH fluorescence kinetic, PGE2 substrate; Potency, µM, inactives show top-dose activity change, negative = inhibition, actives largely listed as inhibitors; P15428; further: potency means the concentration at half of the fitted maximal effect
Target sequence (P15428 whole entry, looked up): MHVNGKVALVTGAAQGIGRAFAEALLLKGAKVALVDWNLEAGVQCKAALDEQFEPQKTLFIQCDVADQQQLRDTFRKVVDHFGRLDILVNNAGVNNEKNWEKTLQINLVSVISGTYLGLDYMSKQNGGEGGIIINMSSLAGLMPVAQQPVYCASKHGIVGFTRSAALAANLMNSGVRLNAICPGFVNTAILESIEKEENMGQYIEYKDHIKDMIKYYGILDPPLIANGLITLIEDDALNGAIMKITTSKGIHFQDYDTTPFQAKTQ
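NADH formation kinetics: reaction with 30 uM PGE2 and 1 mM NAD+ (final), 20 nM enzyme, Tris-HCl pH 8 with Tween 20, after 15 min compound preincubation at room temperature. Fluorescence change, last versus first of five reads.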
IMPase Li inh = membrane-permeable IMPase blocker, potentiated with lithium. Potency, µM (highest dose often 59.4 µM), for inactives: at the highest dose activity, negative = IMPase inhibition, most hits filed as inhibitors. CHO-M1 cells, IP1 TR-FRET (IP-One), carbachol + lithium. AID 1457. actives 0.35% (n = 210,000); active means well fitted curve in the direction sought with a large enough effect; inconclusive means small, poorly fitted or top-dose-only effect, or another doubt; inactive means no such curve, though single readings can be large; an effect the other way counts as inactive or inconclusive;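 further: IP1 builds up when IMPase is blocked and the TR-FRET signal falls; potency means the concentration at half of the fitted maximal effect; plate controls were basal vehicle for no effect and high inhibitor control for full effect; nearly all actives have a fitted effect of over 50% in size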
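Lithium-sensitised IP1 accumulation assay; M1-expressing CHO cells treated 30 min at 37C with compound. Competitive antibody detection by time-resolved FRET followed a 10 min room-temperature lysis step.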
IMPase inh = membrane-permeable compound that blocks inositol monophosphatase. P97697. CHO-M1 cells, IP1 accumulation, HTRF TR-FRET ratio. inhibition (IP1 accumulation), % at 46.1 µM. 120,000 tested, under 10 active; active means well fitted curve in the direction sought with a large enough effect in the signal ratio, not every such curve was filed as active; inconclusive means small, poorly fitted or top-dose-only effect, or a change in a side signal; inactive means no such curve, though single readings can be large or run the other way; the % refers to the signal ratio;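 further: cells stimulated with carbachol in lithium chloride buffer; plate controls were DMSO basal wells for no effect and reference inhibitor wells for full effect; higher means more IMPase inhibition seen as more IP1 and lower FRET ratio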
Target sequence (P97697 whole entry, looked up): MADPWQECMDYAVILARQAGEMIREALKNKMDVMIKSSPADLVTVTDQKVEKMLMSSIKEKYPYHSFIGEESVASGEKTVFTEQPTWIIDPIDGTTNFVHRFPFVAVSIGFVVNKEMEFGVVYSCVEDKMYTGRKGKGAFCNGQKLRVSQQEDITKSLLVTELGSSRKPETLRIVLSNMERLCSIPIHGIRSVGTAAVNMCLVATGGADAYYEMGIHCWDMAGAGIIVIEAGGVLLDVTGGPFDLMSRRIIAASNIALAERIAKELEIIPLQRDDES
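CHO-M1 cells (CHO stably expressing M1 receptor), compound up to 46 uM final, stimulated with carbachol (50 uM as added) in buffer with 50mM LiCl, pH 7.4, 30 min at 37C. Cytosolic IP1 read by TR-FRET; AC50 from Hill fits.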
ALOX12 inhib = blocks human 12-lipoxygenase activity. P18054. purified 12-hLO, xylenol orange hydroperoxide absorbance. AID 1452. Potency, µM (doses to about 57.1 µM), inactives show top-dose activity change, negative = inhibition, actives largely listed as inhibitors. actives 0.12% (n = 150,000); active means well fitted curve in the direction sought with a large enough effect; inconclusive means small, poorly fitted or top-dose-only effect, or another doubt; inactive means no such curve, though single readings can be large; an effect the other way counts as inactive or inconclusive; further: potency means the concentration at half of the fitted maximal effect; nearly all actives have a fitted effect of over 55% in size
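Purified human 12hLO (150 nM final) was preincubated with compounds for 15 min at room temperature in 25 mM Hepes pH 7.0, 0.01% Triton X-100, then reacted with 40 uM arachidonic acid for 30 min. Hydroperoxide was detected with ferrous iron/xylenol orange.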
PNC inhibitor = perinucleolar compartment assembly inhibition; actives 3.1% (n = 140,000); PC3M PTB-GFP, PNC prevalence imaging, 16 h; stronger effect = lower value; activity change (PNC), negative = inhibition, % at 10 µM;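 active means readout at or below -70, meaning at least 70% loss of cells showing the perinucleolar compartment, a nuclear body marking cancer cells; inconclusive means readout between -30 and a set limit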;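 further: plate controls were DMSO wells for no effect and camptothecin positive control wells for full effect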
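Compounds are pinned in duplicate onto adhered PC3M cells stably expressing GFP-tagged PTB and incubated 16 h at 37 C. Cells are then fixed, nuclei stained with Hoechst, and PNC-positive cells counted.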
ALDH1A1 block = ALDH1A1 (human) enzyme inhibition. actives 7.3% (n = 220,000). Purified ALDH1A1, NADH fluorescence, propionaldehyde substrate. Potency, µM (titrated, usually from 75.3 µM), inactives show at the highest dose activity, negative = inhibition, most hits filed as inhibitors;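 further: potency means the concentration at half of the fitted maximal effect; plate controls were no enzyme wells and a reference inhibitor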
An asterisk follows results filed as active; [ ] = dose if it differs, or a comment. Unless noted, the call rests on the fitted dose curve; in most records, active means well fitted inhibition curve with a large enough effect (not every such curve was filed as active); inconclusive means small, poorly fitted or top-dose-only effect, or another doubt; inactive means no such curve, though single readings can be large or run the other way. Unless noted, on the % scale 0 is the no-effect control and ±100 the full control effect.

Screening COc1ccc(N=Cc2nc(-c3ccccc3)oc2OC(=O)c2ccccc2)cc1 returned HPGD inh 22µM*, IMPase Li inh 4%, ALOX12 inhib -2%, PNC inhibitor 54 and ALDH1A1 block inconclusive.
Screening Cn1c(=O)c2c(nc(Br)n2CC(=O)C23CC4CC(CC(C4)C2)C3)n(C)c1=O returned HPGD inh -16%, IMPase Li inh 13%[38.3 µM], IMPase inh 2, ALOX12 inhib 2%, PNC inhibitor inconclusive and ALDH1A1 block 11µM*.
`CCCCC(CC)COC(=O)COc1ccc(Cl)cc1Cl` (configuration not stated) gave HPGD inh -5%, IMPase Li inh -2%, ALOX12 inhib -3% and ALDH1A1 block inconclusive.
For O=C1CC(c2ccco2)Cc2c1cnn2-c1nc2ccccc2s1 (configuration not stated) the results were HPGD inh -14%, IMPase Li inh 13µM*, ALOX12 inhib 1%, PNC inhibitor 47 and ALDH1A1 block inconclusive.
c1ccc(-c2cnc(CSc3ncnc4sccc34)o2)cc1 was read as HPGD inh 3.2µM*, IMPase Li inh 3%, IMPase inh 8, ALOX12 inhib -16%, PNC inhibitor 317 and ALDH1A1 block 1%.
`O=Cc1ccc(Cl)c(Cl)c1` gave HPGD inh -10%, IMPase Li inh -13%, ALOX12 inhib -1% and ALDH1A1 block inconclusive.
Screening CC(=O)c1ccc(O)c(CN(C2CCCCC2)C2CCCCC2)c1O returned HPGD inh -9%, IMPase Li inh -4%, ALOX12 inhib -7%[11.4 µM] and ALDH1A1 block 26%[13.5 µM].
For CC(=O)Nc1sc2c(c1C(c1ccc(Cl)cc1)N1CCOCC1)CCCC2 (configuration not stated) the results were HPGD inh 3%, IMPase Li inh 12%[38.3 µM], IMPase inh 8, ALOX12 inhib -22%, PNC inhibitor -106* and ALDH1A1 block 0%.
`CCOc1ccc(-c2nc3c(c(CC)nn3-c3ccccc3)c3cc(OC)c(OC)cc23)cc1` gave IMPase inh -3.
For COc1ccc(CCNC(=O)CSc2nnc(Cc3csc(N)n3)n2C)cc1OC the results were HPGD inh 4%, IMPase Li inh 5%[38.3 µM], IMPase inh 0, ALOX12 inhib -7%, PNC inhibitor -95* and ALDH1A1 block 13%.
`Cc1ccc(C)c(NC(=O)COc2cccc3c2CCN(Cc2ccccc2C)C3=O)c1` gave HPGD inh -9%, IMPase Li inh 4%, IMPase inh -9, ALOX12 inhib 1%, PNC inhibitor -21 and ALDH1A1 block inconclusive.
For CC(C)(C)OC(=O)NCCCC[C@H](NC(=O)c1nc[nH]c1C(=O)NC(c1ccccc1)c1ccccc1)C(=O)OC(C)(C)C the results were IMPase Li inh -8% and ALDH1A1 block 2.8µM*.
`CCN(CC)S(=O)(=O)c1ccc(N2CCOCC2)c(NC(=O)c2c3c(nc4ccccc24)CCC3)c1` gave HPGD inh -1%, IMPase Li inh 11%, ALOX12 inhib -4%, PNC inhibitor -26 and ALDH1A1 block 6.3µM*.
Screening COc1ccc(N/C=C2/CCCCC2=O)cc1 returned HPGD inh 25µM*, IMPase Li inh 39%[38.3 µM], IMPase inh 8, ALOX12 inhib -12%, PNC inhibitor 31 and ALDH1A1 block 11µM*.
Screening Cc1cn(C2CC(N=[N+]=[N-])C(CO)O2)c(=O)[nH]c1=O (configuration not stated) returned HPGD inh -5%, IMPase Li inh 12%, ALOX12 inhib 2% and ALDH1A1 block 1%.
O=C(O)/C(=C\c1ccncc1)c1cccc2ccccc12 was read as HPGD inh -6%, IMPase Li inh -2%, ALOX12 inhib 2%[11.4 µM] and ALDH1A1 block 0%[13.5 µM].

Source: PubChem (National Center for Advancing Translational Sciences (NCATS))
